# Assay results as given in the supplement of paper PMC8728848.
# The full list was thinned out, with the strongest signals kept by preference.
# B1: AAL (Aleuria aurantia), P18891 (protein)
# chain: PTEFLYTSKIAAISWAATGGRQQRVYFQDLNGKIREAQRGGDNPWTGGSSQNVIGEAKLFSPLAAVTWKSAQGIQIRVYCVNKDNILSEFVYDGSKWITGQLGSVGVKVGSNSKLAALQWGGSESAPPNIRVYYQKSNGSGSSIHEYVWSGKWTAGASFGSTVPGTGIGATAIGPGRLRIYYQATDNKIREHCWDSNSWYVGGFSASASAGVSIAAISWGSTPNIRVYWQKGREELYEAAYGGSWNTPGQIKDASRPTPSLPDTFIAANSSGNIDISVFFQASGVSLQQWQWISGKGWSIGAVVPTGTPAGW
# B2: FGF1 (Homo sapiens), P05230 (protein)
# chain: MAEGEITTFTALTEKFNLPPGNYKKPKLLYSNGGHFLRILPDGTVDGTRDRSDQHIQLQLSAESVGEVYIKSTETGQYLAMTDGLLYGSQTPNEECLFLERLEENHYNTYISKHAEKNWFVGLKKNGSCKRGPRTHYGQAILFLPLPASSED
# Experiments:
# Assay in all cases: glycan array binding signal (z-score within array); higher = stronger binding
# Conditions in all cases: glycan notation: IUPAC condensed, linker removed
# [1] = molecular target: Neu5Ac(a2-3)GalNAc
# Method in brief: (§1)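 Glycan array data came from 3228 arrays in the Consortium for Functional Glycomics database, and only arrays with an available protein sequence were kept. Glycan names were put into IUPAC-condensed notation, and columns mapping to the same glycan were averaged. The binding signal is a within-array Z-score, averaged across arrays of one protein sequence run at different concentrations or buffers and across linkers. A negative Z-score can be read as non-binding.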
# [2] = molecular target: Neu5Ac(a2-3)[Neu5Ac(a2-6)]GalNAc
# Method in brief: as §1
# [3] = molecular target: Neu5Ac(a2-6)Gal(b1-4)GlcNAc(b1-2)Man(a1-6)[GlcNAc(b1-2)Man(a1-3)]Man(b1-4)GlcNAc(b1-4)GlcNAc
# Method in brief: as §1
# [4] = molecular target: Neu5Ac(a2-8)Neu5Ac(a2-3)[GalNAc(b1-4)]Gal(b1-4)Glc
# Method in brief: as §1
# [5] = molecular target: Neu5Ac(a2-8)Neu5Ac(a2-8)Neu5Ac
# Method in brief: as §1
# [6] = molecular target: Fuc(a1-2)Gal(b1-3)GlcNAc(b1-2)Man(a1-3)[Fuc(a1-2)Gal(b1-3)GlcNAc(b1-2)Man(a1-6)]Man(b1-4)GlcNAc(b1-4)[Fuc(a1-6)]GlcNAc
# Method in brief: as §1
# [7] = molecular target: Fuc(a1-2)Gal(b1-3)[Fuc(a1-4)]GlcNAc(b1-2)Man(a1-3)[Fuc(a1-2)Gal(b1-3)[Fuc(a1-4)]GlcNAc(b1-2)Man(a1-3)]Man(b1-4)GlcNAc(b1-4)GlcNAc
# Method in brief: as §1
# [8] = molecular target: Fuc(a1-2)Gal(b1-4)Glc
# Method in brief: as §1
# [9] = molecular target: Fuc(a1-2)Gal(b1-4)GlcNAc(b1-3)GalNAc
# Method in brief: as §1
# [10] = molecular target: Fuc(a1-2)Gal6S(b1-4)Glc
# Method in brief: as §1
# [11] = molecular target: Fuc(a1-2)Gal6S(b1-4)Glc6S
# Method in brief: as §1
# [12] = molecular target: Fuc(a1-2)[GalNAc(a1-3)]Gal(b1-4)GlcNAc(b1-3)GalNAc
# Method in brief: as §1
# [13] = molecular target: Fuc(a1-3)[Gal(b1-4)]GlcNAc(b1-6)GalNAc
# Method in brief: as §1
# [14] = molecular target: Fuc(a1-3)[Gal3S(b1-4)]GlcNAc6S
# Method in brief: as §1
# [15] = molecular target: Gal(a1-3)Gal(b1-3)GlcNAc(b1-3)GalNAc
# Method in brief: as §1
# [16] = molecular target: Gal(a1-3)Gal(b1-3)[Fuc(a1-4)]GlcNAc(b1-2)Man(a1-3)[Gal(a1-3)Gal(b1-3)[Fuc(a1-4)]GlcNAc(b1-2)Man(a1-6)]Man(b1-4)GlcNAc(b1-4)GlcNAc
# Method in brief: as §1
# [17] = molecular target: Gal(a1-3)Gal(b1-4)GlcNAc(b1-3)GalNAc
# Method in brief: as §1
# [18] = molecular target: Gal(a1-4)Gal(b1-4)GlcNAc
# Method in brief: as §1
# [19] = molecular target: Gal(a1-4)Gal(b1-4)GlcNAc(b1-3)Gal(b1-4)Glc
# Method in brief: as §1
# [20] = molecular target: Gal(b1-3)[Fuc(a1-4)]GlcNAc(b1-2)Man
# Method in brief: as §1
# [21] = molecular target: Gal(b1-3)[Fuc(a1-4)]GlcNAc(b1-2)Man(a1-3)[Gal(b1-3)[Fuc(a1-4)]GlcNAc(b1-2)Man(a1-6)]Man(b1-4)GlcNAc(b1-4)[Fuc(a1-6)]GlcNAc
# Method in brief: as §1
# [22] = molecular target: Gal(b1-4)GalNAc(a1-3)[Fuc(a1-2)]Gal(b1-4)GlcNAc
# Method in brief: as §1
# [23] = molecular target: Gal(b1-4)GlcNAc
# Method in brief: as §1
# [24] = molecular target: Gal(b1-4)GlcNAc(a1-6)Gal(b1-4)GlcNAc
# Method in brief: as §1
# [25] = molecular target: Gal(b1-4)GlcNAc(b1-3)Gal(b1-4)GlcNAc(b1-3)Gal(b1-4)GlcNAc(b1-2)Man(a1-3)[Gal(b1-4)GlcNAc(b1-3)Gal(b1-4)GlcNAc(b1-3)Gal(b1-4)GlcNAc(b1-2)Man(a1-6)]Man(b1-4)GlcNAc(b1-4)[Fuc(a1-6)]GlcNAc
# Method in brief: as §1
# [26] = molecular target: Gal(b1-4)GlcNAc(b1-3)Gal(b1-4)GlcNAc(b1-3)Gal(b1-4)GlcNAc(b1-3)Gal(b1-4)GlcNAc(b1-2)Man(a1-3)[Gal(b1-4)GlcNAc(b1-3)Gal(b1-4)GlcNAc(b1-3)Gal(b1-4)GlcNAc(b1-3)Gal(b1-4)GlcNAc(b1-2)Man(a1-6)]Man(b1-4)GlcNAc(b1-4)[Fuc(a1-6)]GlcNAc
# Method in brief: as §1
# [27] = molecular target: Gal(b1-4)GlcNAc(b1-3)Gal(b1-4)GlcNAc(b1-3)[Gal(b1-4)GlcNAc(b1-3)Gal(b1-4)GlcNAc(b1-6)]GalNAc
# Method in brief: as §1
# [28] = molecular target: Gal3S(b1-3)[Fuc(a1-4)]GlcNAc
# Method in brief: as §1
# [29] = molecular target: Gal3S(b1-4)Glc
# Method in brief: as §1
# [30] = molecular target: Gal3S6S(b1-4)GlcNAc6S
# Method in brief: as §1
# [31] = molecular target: GalNAc(b1-4)GlcNAc(b1-2)Man(a1-3)[GalNAc(b1-4)GlcNAc(b1-2)Man(a1-6)]Man(b1-4)GlcNAc(b1-4)GlcNAc
# Method in brief: as §1
# [32] = molecular target: GalNAc(b1-4)GlcNAc6S
# Method in brief: as §1
# [33] = molecular target: GlcNAc(a1-4)Gal(b1-4)GalNAc
# Method in brief: as §1
# [34] = molecular target: GlcNAc(a1-4)Gal(b1-4)GlcNAc(b1-3)Gal(b1-4)[Fuc(a1-3)]GlcNAc(b1-3)Gal(b1-4)[Fuc(a1-3)]GlcNAc
# Method in brief: as §1
# [35] = molecular target: GlcNAc(b1-2)[GlcNAc(b1-4)]Man(a1-3)[GlcNAc(b1-4)][GlcNAc(b1-2)[GlcNAc(b1-6)]Man(a1-6)]Man(b1-4)GlcNAc(b1-4)GlcNAc
# Method in brief: as §1
Binder,glycan array binding signal (z-score) [1],glycan array binding signal (z-score) [2],glycan array binding signal (z-score) [3],glycan array binding signal (z-score) [4],glycan array binding signal (z-score) [5],glycan array binding signal (z-score) [6],glycan array binding signal (z-score) [7],glycan array binding signal (z-score) [8],glycan array binding signal (z-score) [9],glycan array binding signal (z-score) [10],glycan array binding signal (z-score) [11],glycan array binding signal (z-score) [12],glycan array binding signal (z-score) [13],glycan array binding signal (z-score) [14],glycan array binding signal (z-score) [15],glycan array binding signal (z-score) [16],glycan array binding signal (z-score) [17],glycan array binding signal (z-score) [18],glycan array binding signal (z-score) [19],glycan array binding signal (z-score) [20],glycan array binding signal (z-score) [21],glycan array binding signal (z-score) [22],glycan array binding signal (z-score) [23],glycan array binding signal (z-score) [24],glycan array binding signal (z-score) [25],glycan array binding signal (z-score) [26],glycan array binding signal (z-score) [27],glycan array binding signal (z-score) [28],glycan array binding signal (z-score) [29],glycan array binding signal (z-score) [30],glycan array binding signal (z-score) [31],glycan array binding signal (z-score) [32],glycan array binding signal (z-score) [33],glycan array binding signal (z-score) [34],glycan array binding signal (z-score) [35]
B1,-0.531,-0.551,-0.423,-0.499,-0.526,,,,,,,,,,,,,,,,,,,,,,,,,,,,,,
B2,,,,,,0.366,2.84,-0.358,1.33,0.397,0.797,-0.242,1.04,1.09,0.646,3.56,-0.582,0.333,0.423,3.59,3.02,-0.949,-0.031,-0.827,2.98,1.05,1.64,3.14,-0.046,1.04,6.98,-0.848,0.705,1.24,-0.751
